# Among all 48,000 compounds or so, about 13,000 (27%) showed an effect of 50% or more. The list shows a part of the results.
# Tested on: Wolbachia pipientis
# Test: Anti-Wolbachia Cell-Based Screen
# Assay type: functional
# Parameters: scale not given: in the data most compounds retested in dose-response had high values
# Details: 5 µM
row,SMILES,Percent Effect
1,O=C(c1cscn1)N1CCC2(CCCN(CCOc3ccccc3)C2)C1 (configuration not stated),112%
2,O=S1(=O)c2ccccc2C(O)CN1CCO (configuration not stated),120.8%
3,CO[C@@H]1CCN(C(=O)Cc2ccc(F)cc2)[C@@H]1Cc1cccnc1.O=C(O)C(F)(F)F,111.8%
4,CCn1c(C2CCCN(Cc3ccnc4ccccc34)C2)nn(C)c1=O (configuration not stated),0.7157%
5,Cc1ccccc1N1CCCN(C(=O)CCc2cccnc2)CC1,13.31%
6,CCOc1ccc(C#N)cc1NC(=O)N1CCCC(NC(=O)CC)C1 (configuration not stated),-6.604%
7,Cc1nc(O)c2nnn(C[C@H]3CCCN3C(=O)c3cccs3)c2n1,86.95%
8,Cc1nsc(N2CCCN(c3ccc(C#N)cn3)CC2)n1,7.107%
9,Cc1n[nH]c(C)c1-c1nccnc1CC1CCN(S(C)(=O)=O)C1 (configuration not stated),111.1%
10,O=C(NCCN1CCOCC1)NCc1ccc(-n2cccn2)cc1,-7.54%
11,COC(=O)c1ccc(NC(C)c2ccc3c(c2)CCC(=O)N3)nn1 (configuration not stated),54.02%
12,CC(=O)N(Cc1noc(C)n1)C1CCN(Cc2ccc(C#N)cc2)C1 (configuration not stated),102.5%
13,Cc1noc(C)c1CN1CC2(CCN(C(=O)c3cccn3C)C2)CC1=O (configuration not stated),-4.057%
14,COc1cccc(F)c1-c1nc2c([nH]1)c(C1CC1)nn2C,3.42%
15,CCOc1cc2c(cc1CN1CCC3(CCCNC3=O)C1)CCC2 (configuration not stated),106.5%
16,COCCOc1ccnc(-c2noc([C@@H]3CCCN3CC(C)(C)C)n2)c1,20.74%
17,O=C(NC1CCC1)c1n[nH]c2c1CNCC2,-9.631%
18,CSCCCN1CCc2nc(N(C)C)nc(N3CCC(O)CC3)c2C1,3.21%
19,COCC(=O)N1CCc2nc(NC(C)C)nc(NC(C)C)c2CC1,95.04%
20,Cn1c(Cn2cccn2)nnc1C1CCN(Cc2cccnc2N)CC1,-0.4084%
21,OCCCN1CCCC1c1nc(Cc2ccc(F)cc2)no1 (configuration not stated),-4.354%
22,Oc1c(F)cc(CNc2cccc(-c3nnc[nH]3)c2)cc1F,3.752%
23,CSc1ncc(CN2CC(Oc3c(C)cccc3C)C2)cn1,-6.082%
24,Cn1ccnc1CNc1nccc(-c2ncnn2C)n1,23.33%
25,CC1(c2ccccc2)CCC(=O)N(CCCN2CCOCC2)C1 (configuration not stated),6.196%
26,CC(C)c1cc(C2CCCN2Cc2nc(-c3ccco3)no2)no1 (configuration not stated),-36.51%

row,SMILES,Percent Effect
1,CC(NCc1ccc(F)cc1)c1ccc(S(C)(=O)=O)cc1 (configuration not stated),8.945%
2,Cc1nc(C)c(C(=O)NCCNC(=O)Cc2cccc(F)c2)s1,-2.44%
3,CCc1cc(=O)[nH]c2nnc(SCC(=O)OC)n12,-19.07%
4,Cc1cnc(CNc2ccccc2CN(C)C(=O)c2cccs2)o1,6.302%
5,COC(=O)N1CCC2(CC1)N=C(CCC(C)C)NC2=O,-0.8032%
6,CSc1nc2cc(C)n(CC(=O)N3CCCC3)c2c(=O)n1CC(C)C,4.703%
7,Cc1noc(C)c1CNCC1CCCN1c1cccnn1 (configuration not stated),5.268%
8,CCOc1ccc(CNCCCn2ccnc2)cc1Br,7.125%
9,CC(C)(Oc1ccc2c(c1)CCCC2=O)C(=O)NCc1ccco1,-1.632%
10,CC(=O)N1CCC(c2nc(Cc3ccccc3)no2)C1 (configuration not stated),-18.53%
11,C[C@@H]1CN(CCOc2ccc(Cl)cc2)CC[C@@]1(O)C1CCOCC1,95.64%
12,CN1CCN(C(=O)c2cccc(S(=O)(=O)NCC3(C)COC3)c2)CC1,-15.33%
13,NC(=O)N1CCCC(C(=O)NCCOc2ccc(F)cc2F)C1 (configuration not stated),-7.563%
14,CN(Cc1nc2c(cnn2C)c(=O)[nH]1)Cc1ccco1,90.92%
15,COC[C@@H]1CC[C@H]2[C@H](CCN2S(=O)(=O)Cc2ccccc2)O1,24.17%
16,CSCCCN1CCCC1c1noc(C)n1 (configuration not stated),-3.652%
17,CCCc1nc(CNc2cc(CS(C)(=O)=O)ccc2Cl)no1,-7.067%
18,Cc1cc(C(C)NC(=O)c2ccc(O)nc2)c(C)o1 (configuration not stated),2.609%
19,Cn1cc(Nc2cccc(C(=O)N(CC(N)=O)C3CCCC3)c2)cn1,6.719%
20,COc1cccc(N2CCN(Cc3nccn3C(C)C)CC2=O)c1,98.08%
21,CC(Cn1cncn1)NC(=O)NCC(C)(C)c1ccc(F)cc1 (configuration not stated),10.62%
22,Cc1cc(C)c(C(=O)N2CCOCC2c2c(C)nn(C)c2C)o1 (configuration not stated),101%
23,Cc1ccnc(NC(=O)c2c(C)oc(C)c2C)c1,13.28%
24,CS(=O)(=O)NCc1cccc(COC2CCCCC2)c1,112.9%
25,CCOc1cccc(C(C)NCc2c(C)nn(C)c2N(C)C)c1 (configuration not stated),98.21%
26,Cc1cc(C(=O)NCC2(N(C)C)CCCC2)c(C)n1-c1cccnc1,3.224%

# Source: ChEMBL document CHEMBL3988442, “University of Dundee, Small-Polar-MMV Screening Library” (2021)
